Source: PubChem BioAssay AID2283234 (EPA ToxCast)
Results filed as inconclusive are left out. Activity calls are given as the source filed them. How the source made its calls: active means hit-call score of the fitted dose curve at least 0.9, where 1 is the maximum; inconclusive means response in the unintended direction; inactive means score below 0.9.

Molecular target: human Dual Specificity Styrosine-Phosphorylation-Regulated Kinase 1A (DYRK1a), DYRK1A (gene 1859) (UniProt Q13627)
Experiment: NVS_ENZ_hDYRK1a: NovaScreen (NVS) Enzymatic Assay for human Dual Specificity Styrosine-Phosphorylation-Regulated Kinase 1A (DYRK1a)
Method: NVS_ENZ_hDYRK1a is a biochemical, single-readout assay that uses extracted gene-proteins in a cell-free assay. Measurements were taken 1 hour after chemical dosing in a 96-well plate.NVS_ENZ_hDYRK1a is one of one assay component(s) measured or calculated from the NVS_ENZ_hDYRK1a assay. It is designed to make measurements of enzyme activity, a form of enzyme reporter, as detected with fluorescence intensity signals by Fluorescence and electrophoretic mobility shift technology.Data from the assay component NVS_ENZ_hDYRK1a was analyzed into 1 assay endpoint. This assay endpoint, NVS_ENZ_hDYRK1a, was analyzed in the positive analysis fitting direction relative to DMSO as the negative control and baseline of activity. Using a type of enzyme reporter, loss-of-signal activity can be used to understand changes in the enzymatic activity as they relate to the gene DYRK1A. Furthermore, this assay endpoint can be referred to as a primary readout, because this assay has produced multiple assay endpoints where this one serves a enzymatic activity function. To generalize the intended target to other relatable targets, this assay endpoint is annotated to the kinase intended target family, where the subfamily is dual-specific kinase.
Binding assays used specific radioligands (tritiated, iodinated) with non-radioactive competitive displacement ligands in agonist or antagonist protocols (as indicated) and various reference compounds and inhibitors to titrate specific binding to receptors and transporters. Most enzyme assays (CYPs, kinases, phosphatases, proteases, HDACs) used recombinant protein and specific substrates (fluorescence mostly, some colorimetric and radioactive) and inhibitors, followed by a biochemical separation of substrate and product. All assays for the biochemical HTS were initially run in duplicate at a single concentration (10 uM for CYP450 assays and 25 uM for all others). […] Each assay was run with positive and negative controls, and concurrent controls on every plate. The follow-up (secondary) screen tested active chemical-pairs in concentration series, as well as a few additional assays not tested in the primary screen, some selected negative inactives, and several cases re-run in the concentration series for confirmatory purposes.

SMILES	outcome	AC50
N#CSCSc1nc2ccccc2s1	inactive	–
S=C([S-])NCCNC(=S)[S-].[Mn+2]	–	6.02 µM (active)
O=C(O)C1(C(=O)Nc2ccc(Cl)cc2Cl)CC1	–	5.11 µM (active)
CC(C)(C)[C@@H](O)[C@@H](Cc1ccc(Cl)cc1)n1cncn1	inactive	–
S=C(S)NCCNC(=S)S.[Mn+2].[S-]C([S-])=NCCN=C([S-])[S-].[Zn+2]	–	1.39 µM (active)
